The source of these data is PubChem BioAssay (NCATS).

Inconclusive results are not listed. Activity calls are given as the source filed them. Calls come from the whole dose curve; as a rule, active = well fitted inhibition curve with a large enough effect; inconclusive = small, poorly fitted or top-dose-only effect; inactive = flat fitted curve, though single readings scatter.

Assay in all cases: qHTS profiling for inhibitors of Plasmodium falciparum proliferation (AID 504749); note: nearly all actives have a fitted effect of over 60% in size
Holding throughout (conditions): P. falciparum in erythrocytes, SYBR Green DNA, 72 h; series mostly up to 28.7 µM
(In general: In qHTS, concentration-response curves come from the screen itself.)

One assay concerns CP335. Summed up:
(§1)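 Each compound contacts P. falciparum-infected red blood cells for 72 h at 37 C; lysis buffer (Tris, EDTA, saponin, Triton X, SYBR Green I) is added and fluorescence measured next morning; values normalized to controls.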

Another assay relates to DIV17. Summed up: as §1
A further assay concerns Dd2. In short, it runs like this: as §1
The next assay relates to FAB9. In short, it runs like this:
as §1

The test system of a further assay is HB3. In short, it runs like this:
as §1

A further assay deals with JCK. Summed up:
as §1

The test system of the next assay is P93_24. Summed up:
as §1

A further assay has as its system PAD. Summed up:
as §1

A further assay has as its system PC49. In short, it runs like this: as §1
The subject of another assay is DFO2036. In short, it runs like this: as §1
A further assay has as its system DIV30. Summed up: as §1
For another assay, the system named is ECU. Summed up:
as §1

A further assay deals with ICS. In short, it runs like this:
as §1

A further assay relates to N140. In short, it runs like this:
as §1

The subject of another assay is P94_40. In short, it runs like this: as §1
The next assay deals with PC15. In short, it runs like this: as §1
A further assay has as its system PC26. In short, it runs like this:
as §1

The subject of the next assay is SC27B. In short, it runs like this:
as §1

The subject of the next assay is GB4. Summed up:
as §1

Another assay deals with DIV14. In short, it runs like this:
as §1
Potency is the fitted concentration of half-maximal effect.

Turning to `CN1C[C@@H]2C[C@H]1CN2c1cc2c(cc1F)c(=O)c(C(=O)O)cn2C1CC1`, the Potency is 1.2 µM (active) with CP335, 1.41 µM (active) with Dd2 and 1.58 µM (active) in the assay on P93_24. Moreover, the Potency entry with DIV17, with FAB9, in the assay with HB3, with JCK, in the assay with PAD and in the assay on PC49 was “inactive” each time.

Turning to `O=C(c1ccccc1)C(O)c1ccccc1` (stereo not given), the Potency entry in the assay on CP335, in the assay with DFO2036, in the assay on Dd2, in the assay with ECU, with FAB9 and with HB3 was “inactive” in each case. The Potency result with ICS, with JCK, in the assay on N140, with P93_24, in the assay with P94_40 and in the assay on PAD was “inactive” each time. Besides, the Potency result in the assay on PC15, with PC26 and in the assay with SC27B was “inactive” in each case. The call in the assay on DIV30 was inactive.

Consider `CC(CN(C)C)C(C)(O)Cc1ccc(Cl)cc1` (stereo not given), for which the Potency result in the assay with DFO2036, in the assay on FAB9, in the assay on HB3, in the assay with JCK, in the assay on PAD and in the assay on PC15 was “inactive” each time. The values for the Potency in the assay with DIV17, in the assay with Dd2 and with GB4 were 6.01 µM (active), 7.94 µM (active) and 6.75 µM (active), respectively.

`O=C(O)c1ccc[n+]([O-])c1`: the Potency entry in the assay on CP335, with DFO2036, with DIV17, with Dd2, in the assay on ECU and in the assay with FAB9 was “inactive” each time. The Potency result with GB4, in the assay on HB3, in the assay with ICS, with JCK, in the assay with N140 and in the assay with P93_24 was “inactive” each time. Also, the Potency entry with P94_40, with PAD, in the assay with PC15, in the assay on PC26, in the assay with PC49 and in the assay on SC27B was “inactive” in each case. Also, the molecule was called inactive in the assay with DIV30.

Take `CCCCCCCCCCCCCCCCCCO`: the Potency entry in the assay with CP335, with DFO2036, in the assay with Dd2, in the assay with ECU, in the assay with FAB9 and in the assay on GB4 was “inactive” in each case. Also, the Potency result in the assay on HB3, in the assay with ICS, in the assay with JCK, in the assay on N140, with P93_24 and with P94_40 was “inactive” each time. The Potency entry in the assay on PAD, in the assay on PC15, with PC26, in the assay on PC49 and in the assay with SC27B was “inactive” throughout. In addition, the result with DIV30 was inactive.

On to `C[C@H]1COc2c(C3(N)CC3)c(F)cc3c(=O)c(C(=O)O)cn1c23`, for which the Potency entry in the assay with DFO2036, in the assay on DIV17, with Dd2, in the assay on ECU, with FAB9 and with HB3 was “inactive” each time. In addition, the Potency result in the assay with ICS, with JCK, in the assay on N140, in the assay with P93_24, in the assay with P94_40 and in the assay with PAD was “inactive” each time. Also, the Potency entry in the assay on PC15, with PC26, in the assay with PC49 and in the assay on SC27B was “inactive” each time. The call with DIV30 was inactive.

For `COC(=O)c1ccccc1C(=O)c1ccc(OCCN2CCCCC2)cc1`, the Potency result in the assay with CP335, in the assay on DFO2036, with ECU, in the assay with FAB9, in the assay on GB4 and in the assay with HB3 was “inactive” each time. Moreover, the Potency entry in the assay with ICS, in the assay with JCK, with N140, in the assay on P93_24, in the assay on P94_40 and with PAD was “inactive” each time. In addition, the Potency entry in the assay with PC15, in the assay on PC26, in the assay on PC49 and with SC27B was “inactive” in each case. Besides, the molecule was called inactive in the assay on DIV30.

On to `O=C1c2ccccc2C(=O)C1c1ccc(Br)cc1`, for which the call in the assay with DIV30 was inactive. In addition, the Potency in the assay with Dd2 is 11.2 µM (active); in the assay on GB4, 9.53 µM (active); in the assay with ICS, 11.2 µM (active); with P94_40, 10 µM (active). For the same molecule, the Potency entry in the assay on FAB9, in the assay with HB3, with JCK, in the assay on N140, in the assay with PC15 and in the assay on PC49 was “inactive” each time. The Potency result in the assay on SC27B is “inactive”.

For the molecule `CC1CCN(CCCC(=O)c2ccc(F)cc2)CC1`, the Potency entry in the assay on DFO2036, in the assay on Dd2, in the assay on ECU, with FAB9, with GB4 and with HB3 was “inactive” in each case. In addition, the Potency entry in the assay with ICS, in the assay on JCK, in the assay on N140, with P93_24, in the assay with P94_40 and in the assay on PAD was “inactive” throughout. Besides, the Potency entry in the assay on PC15, in the assay with PC26, in the assay on PC49 and in the assay on SC27B was “inactive” throughout. Besides, in the assay with DIV30, the molecule was classed as inactive.

Turning to `Cc1cccc(C(=O)O)c1O`, the Potency entry with CP335, in the assay on DFO2036, with Dd2, in the assay with ECU, with FAB9 and with GB4 was “inactive” in each case. Besides, the Potency result in the assay with HB3, in the assay with ICS, with JCK, in the assay with N140, in the assay on P93_24 and in the assay on P94_40 was “inactive” in each case. The Potency entry in the assay with PAD, in the assay on PC15, in the assay with PC26, in the assay with PC49 and with SC27B was “inactive” throughout. Besides, in the assay on DIV30, the call was inactive.

Take `Cc1cc(-n2nc3ccc(Cl)cc3n2)c(O)c(C(C)(C)C)c1`: the Potency result with CP335, with DIV14, in the assay with DIV17, in the assay on Dd2, in the assay on FAB9 and in the assay on GB4 was “inactive” in each case. Also, the Potency entry in the assay with HB3, in the assay on ICS, in the assay on JCK, in the assay on PC15, with PC26 and with PC49 was “inactive” each time. The Potency entry in the assay with SC27B is “inactive”. For the same molecule, the molecule was classed as inactive in the assay on DIV30.

For `CC(=O)OC[C@H]1O[C@@](COC(C)=O)(O[C@H]2O[C@H](COC(C)=O)[C@@H](OC(C)=O)[C@H](OC(C)=O)[C@H]2OC(C)=O)[C@@H](OC(C)=O)[C@@H]1OC(C)=O`, the Potency result with CP335, in the assay with DIV14, with DIV17, in the assay on Dd2, in the assay on FAB9 and with GB4 was “inactive” throughout. For the same molecule, the Potency result in the assay on HB3, in the assay on ICS, in the assay on JCK, in the assay with PC15, in the assay with PC26 and in the assay on PC49 was “inactive” throughout. Further, the molecule was called inactive in the assay on DIV30. Further, the Potency with P94_40 was 2.82 µM (active).

For `NC(=O)CCCCC1CCSS1` (stereo not given), the Potency entry with CP335, with DFO2036, in the assay with Dd2, in the assay with FAB9, in the assay with JCK and in the assay on N140 was “inactive” in each case. The Potency result with PC15, in the assay on PC49 and with SC27B was “inactive” in each case.

As to `CCCCCCCCCCC(CO)CCCCCCCC` (stereo not given), the Potency result with CP335, in the assay with DFO2036, with Dd2, in the assay on ECU, in the assay on FAB9 and with HB3 was “inactive” each time. Besides, the Potency result in the assay on JCK, in the assay on N140, in the assay on P94_40, in the assay with PAD, in the assay on PC15 and in the assay with PC26 was “inactive” throughout. Also, the Potency result in the assay with PC49 and in the assay with SC27B was “inactive” throughout. Besides, in the assay on DIV30, the molecule was called inactive. In the assay with ICS, the Potency was 8.91 µM (active).
